Bioassay records: PubChem BioAssay, Center for Chemical Genomics, University of Michigan
Rows were chosen to be rich in hits. Some 0.9% of all compounds tested hit in one or more screens of this group.
CDC25B CDK2 inh = primary biochemical HTRF screen for blockers of M-phase inducer phosphatase 2 binding to CDK2/cyclin A; HTRF CDC25B-CDK2/CyclinA binding, anti-His/anti-Flag; hits give high values; z-score (concentration not given with the values); 94,000 compounds, 0.72% hits; P30305+P24941; in the data active means z-score above about 3.2
TAR Tat displ = TAR RNA-Tat peptide displacers, HIV-1, primary screen, biochemical, FRET, FAM/TAMRA-labeled Tat; HIV-1 TAR RNA, Tat peptide displacement FRET; hits give high values; z-score (concentration not given with the values); 100,000 compounds, 0.6% hits; active means z-score of 3 or more in at least 2 runs
* = called active by the depositor; · = no result shown.

SMILES	CDC25B CDK2 inh	TAR Tat displ
O=c1ccc2ccc(O)cc2o1	·	0.33
O=C(Nc1ccc(Cl)c(Cl)c1)Nn1cnnc1	18*	·
Cc1c(NC(=O)Nc2ccccc2Cl)sc2nc3n(c(=O)c12)CCC(C)CC3 (stereo not given)	-2.5	0.25
C=CCOC(=O)C1=C(C)Nc2[nH]c(=O)[nH]c(=O)c2C1c1ccc(CC)cc1 (stereo not given)	-1.7	·
CCOC(=O)C1CCCN(C(=O)c2sc3nc(C)nc(N4CCC(C)CC4)c3c2C)C1 (stereo not given)	-0.42	·
O=c1ccc2cc(O)c(O)cc2o1	·	25*
Cc1csc(NC(=O)CN2Cc3ccccc3C2=O)n1	·	0.75
CCSCCOC(=O)C1=C(C)NC(=O)CC1c1c(F)cccc1Cl (stereo not given)	-1.9	1.1
Cc1c(C(=O)C(=O)N2CCCc3ccccc32)c2ccccc2n1C	-0.79	-0.08
COC(=O)CC(C(=O)OC)P(=O)(O)CN(C)S(C)(=O)=O (stereo not given)	4.5*	·
O=S(=O)(Nc1ccc(F)cc1Cl)c1ccc(-c2cnc(C3CC3)o2)cc1	·	1.1
CC1CCCCN1C(=O)Cn1ncc2c([nH]c3ccccc32)c1=O (stereo not given)	·	0.21
Cc1ccc2ccc(C(Nc3ccccn3)c3cccc(O)c3)c(O)c2n1 (stereo not given)	-1.8	·
CC(=O)NCCNC(=O)CCc1nc2sc3c(c2c(=O)[nH]1)CCCCC3	·	6*
COc1ccc(NC2CCCCC2NS(=O)(=O)c2ccccc2)cc1 (stereo not given)	-2.5	3.1
CC1CN(C)C(C)C(/C=C(/C#N)C(N)=S)C1=O (stereo not given)	7.9*	·
CSc1ncc(C(=O)NN)n1C	-2.1	·
COCCCN1C(=O)c2[nH]nc(-c3ccccc3O)c2C1c1cccc(O)c1 (stereo not given)	-2	-0.56
CCOc1cc(CNc2ccc3[nH]c(=O)[nH]c3c2)cc(Cl)c1OCC	7.7*	-2.6
O=C(O)CSCC(=O)N1CCN(c2ccc(F)cc2)CC1	-0.55	·
O=c1c(O)c(-c2cc(O)c(O)c(O)c2)oc2cc(O)ccc12	·	19*
COc1ccccc1C1CC(=O)N2CN(C3CCCCC3)CSC2=C1C#N (stereo not given)	2.5	-0.27
O=C(Nc1ccc2c(c1)OCO2)c1ccc(Cn2nc(N3CCN(c4ccccc4)CC3)ccc2=O)o1	·	17*
COc1cc2ncc(S(=O)(=O)c3ccccc3)c(N3CCCCC3)c2cc1OC	5.9*	-0.26
CC(NCCC(c1ccccc1)c1ccccc1)c1ccccc1 (stereo not given)	·	1.1
SMILES	CDC25B CDK2 inh	TAR Tat displ
COC(=O)c1c(OC)cc2c(c1C)Oc1c(Cl)c(OC(C)=O)c(Cl)c(C)c1C(=O)O2	·	-0.25
Cc1c(C(=O)N2CCC3(CC2)OCCO3)oc2ccc3c(c12)C(=O)CC1(CCCCC1)O3	-1.9	·
Nc1ccc2nc(CCC(=O)O)[nH]c2c1	19*	1.1
CCOC(=O)c1c(N)n(-c2ccc(C)c(C)c2)c2nc3ccccc3nc12	-2.2	1.6
O=C1c2ccccc2C(=O)c2c1oc(C(F)(F)F)c2C(=O)c1ccc2ccccc2c1	9.3*	·
CC1CCCN(c2cc(NCCCC(=O)O)c3c4c(onc24)-c2ccccc2C3=O)C1 (stereo not given)	0.56	-2.2
CCC(C(=O)N1CCN(c2ccccn2)CC1)n1nc(C)n2c(cc3occc32)c1=O (stereo not given)	-2	2.2
O=c1[nH]c2ccc(S(=O)(=O)N3CCN(c4ccccc4)CC3)cc2[nH]c1=O	-0.51	·
CCN(CC)S(=O)(=O)c1ccc2c(c1)N(CC(=O)NC(C)(C)C)C(=O)CS2	-0.66	0.2
CC(C)Cn1cc(NC(=O)NC2CCCCC2)c2ccccc2c1=O	·	2.4
CCN(CC)Cc1ccc(O)c2ncccc12	13*	1.3
Cc1ccc(-n2nc3ccc(N)cc3n2)cc1	-0.46	-0.96
CC1CC(C)CN(c2cc(NCCCC(=O)O)c3c4c(onc24)-c2ccccc2C3=O)C1 (stereo not given)	3*	-1.8
CC1CC(C)CN(c2cc(NCCO)c3c4c(onc24)-c2ccccc2C3=O)C1 (stereo not given)	-3.2	1.2
NC(N)=N/N=C/c1ccc(Cl)cc1Cl	-1.1	·
COc1ccc(NS(=O)(=O)c2ccc(NS(=O)(=O)c3ccc(Cl)cc3)cc2)cc1	0.47	-0.37
O=c1[nH]c2ccc(NCc3ccccn3)cc2[nH]1	13*	-6.5
Cc1c(C(=O)NCCCN2CCCC2=O)oc2ccc(S(=O)(=O)N3CCOCC3)cc12	0.37	·
Cc1ccc(CS(=O)(=O)c2ncc(Cl)c(C(=O)Oc3ccc(C)cc3)n2)cc1	-1.3	-0.27
Cc1cc(F)ccc1NC(=O)C1=Cc2sc3c(c2CS1)CCCC3	·	-1.3
O=C(O)CC(=O)N1CCSc2ccccc21	0.97	1.4
S=c1[nH]nc(-c2ccc3ccccc3n2)o1	-2.8	2.2
Cc1nc2ccccc2c2c1C(=O)N(CC1CCCO1)C2=O (stereo not given)	7.4*	0.78
O=C(Cn1ccc2cc(S(=O)(=O)N3CCCCC3)ccc21)NCCc1cccs1	·	1.2
CC1CC(C)CN(S(=O)(=O)c2ccc3c(c2)oc(=O)n3CC(=O)N2CCCCC2C)C1 (stereo not given)	-2.2	·
SMILES	CDC25B CDK2 inh	TAR Tat displ
COc1cccc([C@@H]2Nc3ccc(C(=O)O)cc3[C@@H]3C=CC[C@@H]32)c1OC	0.41	-0.49
COC(=O)c1ccc(Nc2cc(N3CCOCC3)c3noc4c3c2C(=O)c2ccccc2-4)cc1	7.6*	3.4
Cc1cccc(-c2nnn3c2nc(NCc2ccco2)c2ccccc23)c1	-1.8	7.8*
CC1(C(=O)NC2CCCCC2)Cn2c(cc3occc32)C(=O)N1CCN1CCOCC1 (stereo not given)	·	4*
Cn1cc(NC(=O)NC2CCCCC2)c2ccccc2c1=O	19*	0.91
COC(=O)C1=C(OC(=O)CN2C(=O)CCC2=O)c2ccccc2S(=O)(=O)N1C	-2.2	0.59
O=C(O)c1cc2ccccc2c(=O)[nH]1	·	1.9
COc1ccc(N2C(=S)N(C)C3CS(=O)(=O)CC32)cc1 (stereo not given)	0.16	·
CCn1cc(CCC(=O)NC(C)C)c2ccccc21	·	-0.21
COc1ccc(C2OC(c3cc(C4CC4)nc4ccccc34)=NN2C(C)=O)c(OC)c1 (stereo not given)	·	9.2*
Clc1ccc(C2=CSC3=NNC4(CCCCC4)NN23)cc1	-0.31	·
COc1ccc2c(c1OC)C(=O)O[C@@H]2[C@H]1c2c(cc3c(c2OC)OCO3)CCN1C	-1.4	4.3
Cc1cc(NC(=O)c2cc3c(=O)n4cccc(C)c4nc3n2C)ccc1Br	·	-2.2
O=C(NCCO)Nc1ccc2snnc2c1	11*	1.8
CCOc1cc(C2CC(=O)N3CN(Cc4ccco4)CSC3=C2C#N)ccc1O (stereo not given)	2.1	1.7
O=C(c1ccc(Cl)cc1)N1C(=O)c2ccc([N+](=O)[O-])cc2C1=O	-0.75	·
Fc1ccc(-c2cn3cc(Cc4ccccc4F)sc3n2)cc1	-1.1	-2
CCOc1ccc(C2CC(=O)N3CN(Cc4cccnc4)CSC3=C2C#N)cc1 (stereo not given)	6.8*	-2.2
